This note sets out measurements from PubChem BioAssay AID1345085 (National Center for Advancing Translational Sciences (NCATS), 2018).

Inconclusive results are not listed. A call without a number means that no potency is given here. Calls of active or inactive are those of the source. Calls come from the whole dose curve; as a rule, active = well fitted cell-killing curve with a large enough effect; inconclusive = small, poorly fitted or top-dose-only effect, or effect the other way; inactive = no such curve, though single readings can be large or run the other way.
Potency is the fitted concentration of half-maximal effect.

This experiment deals with Jar. Put plainly: Confirmatory qHTS for gynecologic anti-cancer compounds from libraries of approved drugs and bioactive compounds. Note: nearly all actives have a fitted effect of over 55% in size. The note with it: gynecologic cancer cell panel viability, ATPlite luminescence, 48 h; series mostly up to 57.6 µM. The procedure, abridged: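 ATP-based luminescent viability (ATPlite) after 48 h drug treatment at 37 °C, 5% CO2, across 57.5 uM–0.977 nM in 1:3 steps. Cells seeded at 1,000 per well 16 h beforehand; IC50 values computed, HEK 293T as selectivity control.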
`C=C(C)[C@H]1Cc2c(ccc3c2O[C@@H]2COc4cc(OC)c(OC)cc4[C@@H]2C3=O)O1`: the Potency was 34.3 nM (active).

For `O=C(O)Cc1ccccc1`, the Potency result is “inactive”.

As to `C[C@]12CC[C@H]3[C@@H](CCC4=CC(=O)CC[C@@H]43)[C@@H]1CC[C@@H]2OC(=O)CCc1ccccc1`, the Potency result is “inactive”.

`CCC(=O)O[C@H]1CC[C@H]2[C@@H]3CCC4=CC(=O)CC[C@]4(C)[C@H]3CC[C@]12C`: the Potency result is “inactive”.

As to `C[C@H]1CCC/C=C/C2C[C@H](O)C[C@H]2[C@H](O)/C=C/C(=O)O1` (some centres not stated), the Potency was 432 nM (active).

Consider `Cc1sc2c(c1C)C(c1ccc(Cl)cc1)=NC(CC(=O)OC(C)(C)C)c1nnc(C)n1-2` (configuration not stated), for which the Potency is 5440 nM (active).

As for `CCNC(=O)C[C@@H]1N=C(c2ccc(Cl)cc2)c2cc(OC)ccc2-n2c(C)nnc21`, the Potency result was “inactive”.
